The panel holds about 79,000 compounds, 15% with a hit somewhere; the sample as a whole holds those more often. Active and inactive are the calls of the source. No stated cut-off is given here; in the data, active means growth inhibition above about 70%; inactive means the rest.

The nature of this experiment: NCI Yeast Anticancer Drug Screen. Data for the mec2-1 strain (AID 157). The following applies: S. cerevisiae mec2-1 strain, at 50.0 µM, active compounds read high. In outline: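 Mutant yeast (mec2-1) grown with compound; growth inhibition relative to vehicle control reported.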
Take `C[N+](C)(CCO)Cc1ccccc1`: the growth inhibition was 1.6% (inactive).

Consider `CCOC(=O)C(C)(C)Oc1ccc2c(=O)cc(-c3ccccc3)oc2c1`, for which the growth inhibition is 93% (active).

On to `CS(=O)c1cc(=O)c2ccccc2s1` (stereo not drawn), for which the growth inhibition is 98.9% (active).

Turning to `COC(=O)c1c[nH]c2ccc(Br)cc12`, the growth inhibition was 28.8% (inactive).

In the case of `CCCCN1C(=O)C(=O)N(c2ccccc2)C1=O`, the growth inhibition was 32.9% (inactive).

On to `Cc1cc(N)c2cc(OCCOc3ccc4nc(C)cc(N)c4c3)ccc2n1`, for which the growth inhibition was 95.2% (active).

As for `Cc1c2c(c(C)c3c4c(oc13)CCCC4)C=NCC2`, the growth inhibition is 92.8% (active).

In the case of `CCCC(c1ccc(O)cc1)c1ccc(O)cc1`, the growth inhibition is 99.5% (active).

For the compound `CC(C)=NNc1ncnc2nc[nH]c12`, the growth inhibition is 19.1% (inactive).

Take `Clc1ccc(C2=Nc3ccccc3SC(c3ccc(Cl)c(Cl)c3)C2)c(Cl)c1` (stereo not drawn): the growth inhibition is 49.3% (inactive).

For the compound `N#Cc1c(Cl)nsc1-c1ccc([N+](=O)[O-])cc1`, the growth inhibition was 93% (active).

Take `C=CCSc1nc2ccccc2c(=O)n1Cc1ccco1`: the growth inhibition was -12.2% (inactive).

On to `COC(=O)CSc1nc2[nH]c(SC)c(C(N)=O)c2c(=O)n1-c1ccccc1`, for which the growth inhibition is 29.4% (inactive).

Take `Cc1cc2oc3c(ccc(=O)n3C)c(=O)c2c(C)c1Cl`: the growth inhibition was 29.4% (inactive).

Turning to `CC(=O)SC1C(=O)N(C)C(SC(C)=O)C(=O)N1C` (stereo not drawn), the growth inhibition was 97% (active).

Take `CCCCCCCCCCCCCCCCOCC(Cl)COP(=O)(O)OP(=O)(O)OCC1OC(n2cc(C)c(=O)[nH]c2=O)CC1O` (stereo not drawn): the growth inhibition is 59.6% (inactive).

For `CCCCCCCCCCNC(=O)CBr`, the growth inhibition is 64.8% (inactive).

`O=Cc1c(Cn2ccnc2)c2cc([N+](=O)[O-])ccc2n1Cc1ccccc1`: the growth inhibition is 13.7% (inactive).

The values are drawn from PubChem BioAssay (NCI).
